# Data as given in PubChem BioAssay (NCI).
# Where “and” joins values, the source holds several entries; their conditions need not be identical. Equal values may be shown once. The panel holds about 79,000 compounds, 15% with a hit somewhere; the sample as a whole holds those more often. A number with no mark means an inactive call. Cut-off read from the data, not from the text of the source: active = growth inhibition above about 70%; inactive = the rest.
# Assay: NCI Yeast Anticancer Drug Screen. Data for the rad50 strain (AID 155);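 note: 0% = growth of vehicle-only cultures of the same strain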
# Conditions: S. cerevisiae rad50 strain growth inhibition, hits give high values; at 50.0 µM unless noted
# Summary of the method: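 Relative growth inhibition (compound vs vehicle) was measured in yeast with a defined repair-gene alteration.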
row,SMILES,growth inhibition
1,O=[N+]([O-])c1cccc(/C=C/c2ccnc3ccccc23)c1,10.2%
2,CN1CCN(C2c3ccccc3OC(C)(C)C2O)CC1 (configuration not stated),-23.9%
3,ClC(Cl)CN(Cc1ccccc1)c1ncc[nH]1,22.5%
4,CCN(CC)CCNc1ccc2ncn3c4cc(=O)ccc4c(O)c1c23,-2.3%
5,Cc1cc[n+]2cc(-c3ccc(/C=N/N=C(N)N)cc3)n(C)c2c1,22.9%
6,C[C@H]1CC[C@@H]2O[C@@]23C(=O)OC2OC(C)(C)[C@@H]([C@H]2O)[C@]13C,-18.6%
7,CC(C)CNC(=O)c1ccccc1Cl,-22.9%
8,CC1=C(CCC(=O)O)C(=O)C(CCC(=O)O)C(C)(C)C1 (configuration not stated),19.4%
9,CC1=C2CC3=C(C)C(=O)O[C@H]3C[C@@H](C)[C@@H]2CC1,15.2%
10,O=S(=O)(O)C(I)S(=O)(=O)O,-19.1%
11,CC(C)(C1CCC([Si](C2CCCCC2)(C2CCCCC2)C2CCCCC2)CC1)[Si](C1CCCCC1)(C1CCCCC1)C1CCCCC1 (configuration not stated),8%
12,CCOP(=O)(OCC)/C(=C\n1c(=S)[nH]c2cc(C)ccc21)C(=O)OC,-34.1%
13,O=C(/C=C/c1ccc(OCC(=O)N2CCN(c3ccccc3)CC2)cc1)c1ccccc1,13%
14,CC1(C)N=C(N)N=C(N)N1c1ccc(N)cc1,1.7%
15,Cc1cc2nc3c(C(OC4OC(CO)C(O)C(O)C4O)C(O)CO)nn(-c4ccc(F)cc4)c3nc2cc1C (configuration not stated),3.6%
16,CCCCCCCCCCCCCCCc1ccc(N)c(OC2OC(CO)C(O)C(O)C2O)c1 (configuration not stated),-2.15% and -16.8%
17,Cn1c2ccccc2c2nnc(NCCCO)nc21,18.9%
18,C=CCSCc1ccccc1,4.55%
19,Cc1ccccc1C(=O)C[n+]1ccccc1C,-11.8%
20,CN1C(=O)CCC1c1nc2ccccc2[nH]1 (configuration not stated),0.15%
21,C(/C=N/NC1=NCCN1)=N\NC1=NCCN1,42%

# Assay: NCI Yeast Anticancer Drug Screen. Data for the mec2-1 strain (AID 157)
# Conditions: S. cerevisiae mec2-1 strain, hits give high values; at 50.0 µM unless noted
# Summary of the method: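 Mutant yeast (mec2-1) grown with compound; growth inhibition relative to vehicle control reported.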
row,SMILES,growth inhibition [%]
1,COc1cc2c(cc1OCc1ccccc1)C(Cc1cc(Br)sc1Br)=NCC2,58.5
2,C=C(NC(=O)C(c1ccccc1)c1ccccc1)C(=O)O,11.7
3,NC(=S)/N=C/C=C\c1ccccc1,2.3
4,COC(OC)C(C)=O,-19.8
5,Cc1[nH]n(-c2ccc(Cl)cc2)c(=O)c1N=Nc1cccc(C(F)(F)F)c1,2.05
6,NC(Cc1ccc2nc3c4ccccc4c(=O)cc-3oc2c1)C(=O)O (configuration not stated),-40.9
7,Cc1cccc[n+]1C,4.35
8,Cc1ccc(-c2ccc(C)cc2C(=O)O)c(C(=O)O)c1,1
9,CC(=O)N1C(=O)CC23c4cccc([N+](=O)[O-])c4C(=O)N2CCCN13 (configuration not stated),0.35
10,CCCCCCOc1ccccc1CO,10.6
11,Cc1ccccc1C(=O)c1ccccc1C,-9.95
12,O=c1[nH]c(Br)nc2c(N3CCCCC3)c[nH]c12,-0.45
13,COc1ccc(-c2cc(-c3ccco3)c(C#N)c(=O)[nH]2)cc1,6.2
14,[O-]c1nn(-c2ccccc2)n[n+]1-c1ccccc1,-12.4
15,O=C(CCl)Nc1cc2ccccc2oc1=O,42.4
16,CCOC(=O)c1ccc(NC(=O)Nc2cc(Cl)ccc2C)cc1,8.45
17,CCN(CC)Cc1cc(O)ccc1NCCCNc1ccnc2cc(Cl)ccc12,11.1
18,C/C(=N\NS(=O)(=O)c1ccc(C)cc1)c1cccs1,7.1
19,Nc1ccccc1[N+](=O)[O-],-3.45
20,O=[N+]([O-])c1cccc(/C=C/c2ccnc3ccccc23)c1,-13.1
21,CN1CCN(C2c3ccccc3OC(C)(C)C2O)CC1 (configuration not stated),-14
22,ClC(Cl)CN(Cc1ccccc1)c1ncc[nH]1,6.25
23,CCN(CC)CCNc1ccc2ncn3c4cc(=O)ccc4c(O)c1c23,-31.5
24,Cc1cc[n+]2cc(-c3ccc(/C=N/N=C(N)N)cc3)n(C)c2c1,33.9
25,C[C@H]1CC[C@@H]2O[C@@]23C(=O)OC2OC(C)(C)[C@@H]([C@H]2O)[C@]13C,-4.85
26,CC(C)CNC(=O)c1ccccc1Cl,20.1
